Reference: PubChem BioAssay AID1494156 (National Center for Advancing Translational Sciences (NCATS), 2020)
Records with an inconclusive call do not appear. A number with no mark means an inactive call. Calls of active or inactive are those of the source. Calls come from the whole dose curve.

Assay: VSV-G qHTS counterscreen for inhibitors of MERS-S pseudo-typed particle cell entry
Details: VSV-G pseudotyped particle cell entry, luciferase counterscreen; series mostly up to 57.1 µM; activity, negative = inhibition: at the top concentration

**Q.** Which Potency does the source give for `C[C@]12CC[C@H](O)C[C@H]1CCC1C2CC[C@]2(C)[C@@H](c3ccc(=O)oc3)C[C@H]3O[C@]132` (stereo not given in full) here?
**A.** The Potency was 4.82 µM (active).

**Q.** Which Potency does the source give for `Cc1cn([C@H]2C[C@H](N=[N+]=[N-])[C@@H](CO)O2)c(=O)[nH]c1=O` here?
**A.** The Potency was 0.304 µM (active).

**Q.** For `CC(=O)[C@]1(O)Cc2c(O)c3c(c(O)c2[C@@H](O[C@H]2C[C@H](N)[C@H](O)[C@H](C)O2)C1)C(=O)c1ccccc1C3=O`, which Potency is on record?
**A.** The Potency was 2.15 µM (active).

**Q.** Which “activity, negative = inhibition” value does the source give for `C=CC1(C)CC(=O)C2(O)C(C)(O1)C(OC(C)=O)C(OC(=O)CCN(C)C)C1C(C)(C)CCC(O)C12C` (stereo not given) here?
**A.** The value was 0%.

**Q.** Which Potency does the source give for `N=C(N)c1ccc(OCCCCCOc2ccc(C(=N)N)cc2)cc1` here?
**A.** Its Potency is 10.8 µM (active).

**Q.** With `COc1cccc2c1C(=O)c1c(O)c3c(c(O)c1C2=O)C[C@@](O)(C(=O)CO)C[C@@H]3O[C@H]1C[C@H](N)[C@@H](O)[C@H](C)O1` as the compound, how does the Potency read?
**A.** Its Potency is 2.41 µM (active).

**Q.** For `COc1ccc2cc1Oc1ccc(cc1)C[C@H]1c3c(cc4c(c3Oc3cc5c(cc3OC)CCN(C)[C@@H]5C2)OCO4)CCN1C`, which Potency is on record?
**A.** The Potency was 21.5 µM (active).

**Q.** Which Potency does the source give for `Cc1nnc(C(=O)NC(C)(C)c2nc(C(=O)NCc3ccc(F)cc3)c(O)c(=O)n2C)o1` here?
**A.** The Potency was 0.0038 µM (active).

**Q.** For `CC[C@@H]([C@H](C)O)n1ncn(-c2ccc(N3CCN(c4ccc(OC[C@@H]5CO[C@@](Cn6cncn6)(c6ccc(F)cc6F)C5)cc4)CC3)cc2)c1=O`, which Potency is on record?
**A.** Its Potency is 6.81 µM (active).

**Q.** Which “activity, negative = inhibition” value does the source give for `CCCN1C[C@H](C)[C@@H](O)[C@](C)(O)[C@@H](CC)OC(=O)[C@H](C)[C@@H](O[C@H]2C[C@@](C)(OC)[C@@H](O)[C@H](C)O2)C(C)[C@@H](O[C@@H]2O[C@H](C)C[C@H](N(C)C)[C@H]2O)[C@](C)(O)C[C@H]1C` (stereo not given in full) here?
**A.** Its value is 0%.
